Test results published in the supplement of paper PMC12636033.
± gives the standard deviation of the averaged measurements. Over roughly 33,000 sequences, “E-score (rank enrichment, -0.5 to 0.5)” has its median near -0.0068; the highest 2% begin near 0.24. This excerpt belongs to a sample that is enriched for the highest values.

test system: muMax20 (Max(13-93) K31hArg/K57hArg, M65Nle); assay: PBM 8-mer E-score (E-score (rank enrichment, -0.5 to 0.5)); higher = stronger preferential binding
Description: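 Protein binding microarray (universal PBM chip covering all 10-mers in fixed probe flanks) with chemically synthesized human Max(13-93) bHLH-LZ analogs (not full-length Max) bearing noncanonical residues (hArg, Tha, Aib, Nle at 65) and aromatic Cys staples. Read-out per 8-mer (and its reverse complement): E-score (rank-based enrichment, -0.5 to 0.5) and Z-score of median probe intensity.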

Sequence | PBM 8-mer E-score
ATAAACTC | 0.117 ± 0.039
AGTTGAAG | 0.0533 ± 0.067
ACAAAGAC | 0.226 ± 0.034
GATACAAA | 0.0222 ± 0.023
ACACGTAT | 0.218 ± 0.052
GATAGCAC | 0.0754 ± 0.042
GTTAACTA | 0.213 ± 0.0029
ATATGGTA | 0.217 ± 0.0028
ATGTATTG | 0.251 ± 0.048
ACACGTGG | 0.446 ± 0.062
CATTGATC | 0.196 ± 0.028
CTATAGTA | 0.109 ± 0.0064
GAAACCCC | -0.0104 ± 0.014
ACAGGTGA | 0.264 ± 0.062
GGCCAAGA | -0.116 ± 0.056
ACCATACA | 0.144 ± 0.051
CGCAGGGA | -0.135 ± 0.074
AGGCTATG | -0.0609 ± 0.077
GTTAATAA | 0.227 ± 0.066
GAATCCAC | 0.0142 ± 0.053
ACACGCGC | 0.0651 ± 0.19
ACATCCGC | -0.188 ± 0.099

Sequence | PBM 8-mer E-score
CAAGATAA | 0.253 ± 0.064
ATCAACAT | 0.241 ± 0.022
ATATCGCG | 0.0599 ± 0.043
GCGTGTTA | 0.195 ± 0.089
ATGACGCG | 0.0788 ± 0.13
GACCACGC | 0.121 ± 0.055
AGACAACA | 0.0868 ± 0.027
GGGGCGGA | 0.0311 ± 0.065
ATCGCGGG | -0.145 ± 0.056
CAACAATC | 0.0661 ± 0.052
AACTACGA | 0.0584 ± 0.13
CCCGGTCA | -0.139 ± 0.064
ACCATGTG | 0.359 ± 0.078
AAAAAACG | 0.241 ± 0.023
CAACAATA | 0.324 ± 0.022
AAAGGCTA | -0.0552 ± 0.0014
GGAGAAGA | 0.084 ± 0.0044
AATTTATC | 0.205 ± 0.02
ATAAGAAT | 0.165 ± 0.04
TAATGGTA | 0.193 ± 0.013
CCACTGAC | -0.169 ± 0.032
AATGAACT | -0.00523 ± 0.086

Sequence | PBM 8-mer E-score
ATATAAAC | 0.324 ± 0.045
CGCGTGAG | 0.122 ± 0.034
ATACCCCG | -0.0795 ± 0.096
GCTTGACC | -0.013 ± 0.069
ATACAACA | 0.254 ± 0.025
AATGGATC | -0.167 ± 0.0063
GCCTTGTA | 0.029 ± 0.077
ACGTGGAC | 0.27 ± 0.08
CATAGTCA | 0.05 ± 0.035
AAGAGCTA | 0.12 ± 0.045
ACGTTTAT | 0.0742 ± 0.017
CCCATGCA | 0.133 ± 0.01
GCCCACAC | 0.0523 ± 0.0056
ATTACAGA | 0.0555 ± 0.062
AAACGCGT | 0.0946 ± 0.058
GTATATAA | 0.202 ± 0.069
ATTATTAG | 0.247 ± 0.061
ACATGGTA | 0.287 ± 0.017
ATTTTATA | 0.231 ± 0.038
ACGTGGAT | 0.342 ± 0.012
ACGTGGAA | 0.195 ± 0.017
TAACTTGA | 0.033 ± 0.066

Sequence | PBM 8-mer E-score
TACATATA | 0.238 ± 0.022
CCGTGTAA | -0.147 ± 0.048
CATATACC | 0.0712 ± 0.07
ATGTGTGG | 0.104 ± 0.095
CAATCGTA | 0.18 ± 0.038
AAATCGCG | -0.0409 ± 0.032
TAGACTCA | -0.163 ± 0.0053
ATTAGTAC | 0.0781 ± 0.08
CACGTTAG | 0.0823 ± 0.07
ATGTTGCA | 0.122 ± 0.029
TGAAATCA | 0.102 ± 0.042
ACATGTAT | 0.307 ± 0.067
CCGTGCAG | -0.128 ± 0.047
CTCCCGAC | -0.0892 ± 0.047
AGAATATG | 0.227 ± 0.029
CGACAAGA | -0.0978 ± 0.12
CTGAGTTA | -0.0809 ± 0.031
ACCTGTTC | 0.0511 ± 0.016
TATGAGGA | -0.0378 ± 0.11
ATTACTAC | 0.2513 ± 0.0025
